A selection: hits, their analogues and other compounds. The true share with any hit is near 14%.
Giardia FBPA inh: qHTS Assay for Inhibitors of Fructose-1,6-bisphosphate Aldolase from Giardia Lamblia; Potency, µM (doses to about 59.6 µM), without a hit: top-dose activity, negative = inhibition, usual class: inhibitors; actives 0.71% (n = 290,000); purified Giardia FBPA; further: potency means the concentration at half of the fitted maximal effect; nearly all actives have a fitted effect of over 55% in size
Target sequence (A8B2U2 whole entry, looked up): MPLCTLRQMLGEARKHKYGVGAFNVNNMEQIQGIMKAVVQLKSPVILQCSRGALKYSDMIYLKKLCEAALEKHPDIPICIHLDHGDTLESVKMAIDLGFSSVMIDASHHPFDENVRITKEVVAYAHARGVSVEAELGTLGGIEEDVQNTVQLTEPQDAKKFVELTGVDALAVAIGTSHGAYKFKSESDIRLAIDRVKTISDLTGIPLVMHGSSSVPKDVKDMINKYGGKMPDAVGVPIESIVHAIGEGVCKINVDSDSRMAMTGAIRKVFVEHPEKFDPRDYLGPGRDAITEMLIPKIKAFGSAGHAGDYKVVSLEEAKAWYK
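Giardia FBPA (40 nM reagent) was preincubated 10 min at RT with compound (up to 57.5 uM final), then substrate plus GAPDH/TPI/NAD/arsenate coupling system with diaphorase/resazurin was added; resorufin fluorescence (525/598 nm) was read after 20 min.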
Pf growth 96h: Primary qHTS for delayed death inhibitors of the malarial parasite plastid, 96 hour incubation | AID 504834, 2011 | Potency, µM (top dose mostly 28.7 µM), for inactives: at the highest dose activity change, negative = inhibition, actives largely listed as inhibitors | P. falciparum luciferase reporter growth, 96 h | actives 6.9% (n = 320,000); further: potency means the concentration at half of the fitted maximal effect
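96 h incubation, 37 C, 5% CO2, of luciferase-reporter P. falciparum-infected RBCs (2% hematocrit, 0.05% parasitemia final) with test compounds; endpoint luminescence.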
HCMV antiviral: qHTS Assay for inhibitors of the human cytomegalovirus (HCMV); actives 4.5% (n = 410,000); HFF cells, HCMV-luciferase reporter, 72 h; active compounds read low; activity change, negative = inhibition, % at 57.5 µM; in the data active means activity change below about -60%; inconclusive means no clear call, values can overlap the other calls; inactive means above about -39%
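Luciferase read-out from HCMV-luciferase-infected HFFs (MOI 1 PFU/cell) 72 h post infection at 37C; compounds added after 16 h cell attachment; activity normalized between buffer-only basal and Salinomycin (10uM) inhibitor controls.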
Sm TGR inh: qHTS Assay for the Inhibitors of Schistosoma Mansoni Peroxiredoxins | Schistosoma mansoni thioredoxin glutathione reductase (TGR), Q962Y6 | purified TGR, DTNB reduction, TNB absorbance 405 nm | Potency, µM (titrated, usually from 114 µM), for inactives: top-dose activity change, negative = inhibition, hits mostly inhibitors | actives 3% (n = 360,000) | AID 485364, 2010; further: potency means the concentration at half of the fitted maximal effect; nearly all actives have a fitted effect of over 60% in size
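TGR 20 nM + NADPH 100 uM (dispensed conc.), cpd preinc 15 min RT; start with NADPH (500 uM addition) then DTNB (15 mM addition). Kinetic TNB absorbance, 405 nm filter. Four-parameter Hill fit across titration.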
Pf growth 48h: Primary qHTS for delayed death inhibitors of the malarial parasite plastid, 48 hour incubation; P. falciparum luciferase growth in erythrocytes, 48 h; Potency, µM (highest dose often 28.7 µM), without a hit: at the top dose activity change, negative = inhibition, hits mostly inhibitors; actives 5.9% (n = 310,000); AID 504832, 2011; further: potency means the concentration at half of the fitted maximal effect
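Parasite viability was followed by luminescence of a genomically integrated firefly luciferase. Cultures held 0.1% parasitemia at 2% hematocrit (final), incubated under 5% CO2 at 37 C.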
Active calls of the source: *; [ ] = another dose, or the depositor's remark. Unless noted, the call rests on the fitted dose curve; in most records, active means well fitted curve in the direction sought with a large enough effect; inconclusive means small, poorly fitted or top-dose-only effect, or another doubt; inactive means no such curve, though single readings can be large; an effect the other way counts as inactive or inconclusive. On the % scale 0 is the no-effect control and ±100 the full control effect.

How did S=C(Nc1ccc(Br)cc1)NC1CCCC1 do in these assays?
Giardia FBPA inh: 3%; Pf growth 96h: 4%; HCMV antiviral: -65*; Sm TGR inh: -14%; Pf growth 48h: inconclusive

How did Cc1ccccc1Cc1c(C)nc2c(C(=O)NCc3ccco3)cnn2c1C do in these assays?
Giardia FBPA inh: 11%; Pf growth 96h: -13%; HCMV antiviral: 9; Sm TGR inh: 22µM*; Pf growth 48h: inconclusive

How did COc1ccc(OC)c(C2=Nn3c(nnc3-c3cc(OC)ccc3OC)SC2)c1 do in these assays?
Giardia FBPA inh: -11%

Results for O=C(Nc1ccc2c(c1)OCCO2)c1[nH]c(C(F)(F)F)nc1-c1ccccc1 ?
HCMV antiviral: -74*

How did O=C(CN1C(=O)C(c2ccc(F)cc2)=NC12CCCCCC2)Nc1ccc(F)c(Cl)c1 do in these assays?
HCMV antiviral: -90*; Sm TGR inh: 2%

Results for Cc1ccc(S(=O)(=O)N(C)c2ccc(C(=O)NCc3cccnc3)cc2)cc1 ?
Pf growth 96h: inconclusive; HCMV antiviral: -39; Sm TGR inh: -19%; Pf growth 48h: inconclusive

How did CCN(CC)CCNCc1ccc(-c2ccc(Cl)cc2)o1 do in these assays?
Giardia FBPA inh: -2%; Pf growth 96h: 12µM*; HCMV antiviral: -14; Sm TGR inh: inconclusive; Pf growth 48h: inconclusive

How did CCOc1cc(C(=O)CSc2nnc(CNc3ccc(Cl)cc3)o2)ccc1NC(=O)CC do in these assays?
Giardia FBPA inh: 20%; Pf growth 96h: inconclusive; HCMV antiviral: -87*; Sm TGR inh: 2%; Pf growth 48h: inconclusive

How did CC(C)(C)C(=O)NNC(=O)c1cnccn1 do in these assays?
Giardia FBPA inh: -15%; Pf growth 96h: -25%; HCMV antiviral: -39; Sm TGR inh: 7%; Pf growth 48h: -27%

How did Clc1cnc(N/N=C/c2cccs2)c(Cl)c1 do in these assays?
Giardia FBPA inh: -7%; Pf growth 96h: inconclusive; HCMV antiviral: 52; Sm TGR inh: 2%; Pf growth 48h: 77%

What do the screens show for `COC(=O)C(c1ccccc1)C(C(=O)OC)c1ccccc1` (stereo not given)?
Giardia FBPA inh: 23%; Pf growth 96h: 0%; HCMV antiviral: 34; Sm TGR inh: -5%; Pf growth 48h: 25%

Results for Cc1cccc(N2CCN(S(=O)(=O)c3cccc4nonc34)CC2)c1C ?
Giardia FBPA inh: 1%; Pf growth 96h: 2.9µM*; HCMV antiviral: -22; Sm TGR inh: -9%; Pf growth 48h: -13%

Results for Cc1ccc(NC(=O)C(C)OC(=O)c2cc(=O)[nH]c3ccccc23)cc1S(=O)(=O)N1CCOCC1 (stereo not given) ?
HCMV antiviral: 7

Results for COc1ccc(OC)c(C2N(c3cc(C)on3)C(=O)C3CCCN32)c1 (stereo not given) ?
Giardia FBPA inh: -3%; HCMV antiviral: -16; Sm TGR inh: 9%; Pf growth 48h: 45%

Results for Cc1ccc(CN2C(=O)C3CCCN3c3ncccc32)cc1 (stereo not given) ?
Giardia FBPA inh: 5%; Pf growth 96h: inconclusive; HCMV antiviral: -16; Sm TGR inh: inconclusive; Pf growth 48h: -20%[0.00184 µM]

Results for CCN(C(=O)COC(=O)CCC1CCCC1)c1c(N)n(Cc2ccccc2)c(=O)[nH]c1=O ?
Pf growth 96h: -2%; HCMV antiviral: -19; Sm TGR inh: -2%; Pf growth 48h: 5%

Results for CS/C(=N\S(=O)(=O)c1cccs1)Nc1ccc(Br)cc1F ?
Giardia FBPA inh: 3%; Pf growth 96h: 44%; HCMV antiviral: 6; Sm TGR inh: 6%; Pf growth 48h: 11%

What do the screens show for `Cc1cccc(-n2ncc3c(NCCc4ccc(S(N)(=O)=O)cc4)ncnc32)c1`?
Giardia FBPA inh: -8%; Pf growth 96h: 10µM*; HCMV antiviral: 22; Sm TGR inh: 10%

Results for CC[N+](C)(CC)CCC/C(=N/O)C(O)(c1ccccc1)c1ccccc1 ?
Giardia FBPA inh: 1%; Pf growth 96h: -23%; HCMV antiviral: -65*; Sm TGR inh: 0%; Pf growth 48h: inconclusive

From PubChem BioAssay
